TWEAK Fn14 block = inhibitors of TWEAK-Fn14 signaling, primary screen, luciferase reporter cells, uHTS. TWEAK-stimulated Fn14 reporter cells, luciferase luminescence, 8 h. AID 1159606, 2016. 360,000 tested, 2% active. inhibition, % at 10 µM; in the data active = inhibition above about 50%
TROY NFkB inh = inhibitors of TROY-driven NF-kB signaling, primary screen, Q293 LMP1-TROYcd cells, NF-kB luciferase, uHTS. Q293 LMP1-TROYcd NF-kB luciferase reporter, 4 h. inhibition, % at 10 µM. 360,000 tested, 0.98% active. AID 1347056, 2019;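 active = compounds whose plate-normalised and pattern-corrected inhibition of the luciferase reporter signal at the single screening dose is 50% or more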
LMP1 NFkB inh = EBV LMP1-driven NF-kappaB luciferase reporter inhibitors, primary screen, cell-based, luminescence, single point; LMP1-induced NF-kappaB luciferase reporter cells; inhibition, % at 12.5 µM; 350,000 tested, 0.69% active; AID 504558, 2011; in the data active = inhibition above about 41%;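 note: 0% = neutral control wells and 100% = reference inhibitor control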
HSP90 refold inh = HSP90 inhibitors, primary screen, cell lysate, luminescence; Heat shock protein HSP 90 (rabbit reticulocyte lysate; luciferase refolding); Rabbit reticulocyte lysate, luciferase refolding luminescence, 3 h; inhibition, % at 5.6 µM; 290,000 tested, 0.91% active; AID 1789, 2009;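 active = inhibition above the screen-wide mean plus 3 SD, computed separately per campaign, cut at about 16% in these data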;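 note: 0% = DMSO wells and 100% = 60 µM geldanamycin wells; inhibitors lower the luminescence because luciferase stays unfolded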
aDG glyco act = activators of alpha-DG glycosylation, primary screen, uHTS, Pro5-aDG cells, AlphaScreen. AID 624168, 2012. alpha-DG glycosylation AlphaScreen (IIH6); 0% Pro5, 100% B10-LARGE cell signal. 360,000 tested, 0.22% active. activation, % at 10 µM;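 active = activation of at least 8% versus controls, or a plate z-score of at least 8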;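 note: Pro5 are CHO cells carrying HIG-tagged alpha-DG that lacks glycosylation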
LGR2 inh = inhibitors of bursicon-induced LGR2 CRE-luciferase signal, primary screen, cell-based, HEK293, CRE-luciferase reporter, bursicon stimulation; Drosophila bursicon receptor LGR2 (rickets); bursicon-stimulated, 4 h; inhibition, % at 9.99 µM; 380,000 tested, 0.35% active;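 active = drop in luminescence signal, shown as inhibition above about 50% in the replicate tests, limit read from the data, passing the limit was not always enough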;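 note: agonist challenge used bursicon conditioned medium at about half maximal strength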
Numbers without * were called inactive; ? = inconclusive; / = not tested or not shown. Most compounds without a hit are left out; they make up all but 2.6% or so of the library.

SMILES	TWEAK Fn14 block	TROY NFkB inh	LMP1 NFkB inh	HSP90 refold inh	aDG glyco act	LGR2 inh
Cc1ccc(CNC(=O)c2ccc(N3CCC4(CC3)CC(c3ccccc3)=NO4)c([N+](=O)[O-])c2)cc1	-3	12	78*	8	0	-4
O=C(CNC(=O)c1cccs1)c1ccc(Br)cc1	55*	-7	-22	-1	0	-15
c1cc(-c2cnc3cccnn23)c2cccnc2c1	61*	36	/	/	0	/
CC(=O)Oc1ccc(C(=O)NCCc2ccccc2)cc1	60*	18	-2	16	0	15
CC(C)NCC(O)COc1cccc2ccccc12 (stereo not drawn)	-25	-2	52*	/	0	-7
C=C(C)[C@@H]1C2=CC(C(=O)OC)=C(C[C@H](C(=C)C)[C@H]3O[C@H]3C3=C[C@H]1OC3=O)O2	72*	2	/	/	0	/
CN1C(=O)c2cc(NC(=O)c3ccc(C(F)(F)F)cc3)ccc2OC[C@@H]2O[C@@H](CC(=O)NC3Cc4ccccc4C3)CC[C@H]21	/	/	/	/	/	4
COc1ccccc1OCc1ccc(C(=O)c2ccccc2)cc1	-25	-19	63*	5	0	-29
COc1ccccc1N/N=C/c1ccc2c(c1)OCO2	60*	-4	-14	-2	0	/
CCC(=O)Nc1cc(C(=O)OCC(=O)c2ccccc2Cl)ccc1C	2	-65	-41	1	0	/
Brc1ccc2ncnc(Nc3ccc(N4CCOCC4)cc3)c2c1	59*	42	13	-3	0	26
CNC[C@@H]1Oc2c(NS(=O)(=O)c3ccc(F)cc3)cccc2C(=O)N([C@@H](C)CO)C[C@H]1C	/	/	/	/	/	4
O=C(N/N=C/c1cn(-c2cccs2)nc1-c1ccccc1)c1ccccc1Br	41	-29	-42	3	0	/
Cc1cc(C)n(CC(=O)N/N=C/c2cccs2)n1	105*	-15	-18	-2	0	-40
Cc1ccccc1-c1ccccc1[C@H]1[C@@H](CO)N(C(=O)c2cccc(F)c2)[C@H]1C#N	/	/	/	/	/	7
COc1ccc(OC)c2c(C)cc(N3CCCCCC3)nc12	103*	-4	12	5	0	12
CO[C@H]1CN(C)C(=O)c2cc(NC(=O)Nc3c(C)noc3C)ccc2OC[C@H](C)N(CC2CC2)C[C@@H]1C	/	/	/	/	/	14
Cn1c(=O)c(=O)n(C)c2cc(S(=O)(=O)Nc3ccc4c(c3)OCCO4)ccc21	-2	0	25	8	0	/
CN1CCN(C(=O)C2=C[C@@H](c3ccccc3)C[C@@H](OCc3ccc(CO)cc3)O2)CC1	8	0	3	7	0	-17
CCOC(=O)CCc1ccc(NC(=O)/C=C/c2ccc([N+](=O)[O-])o2)cc1	77*	-9	-66	/	0	18
Cn1cc(CNCc2cnc3ccccn23)c(-c2ccc(Oc3ccccc3)cc2)n1	22	31	-4	0	0	-18
C=CC[C@@H](CC(=O)N(CCO)Cc1ccccc1)C(=O)N[C@@H](COC(=O)[C@@H](CC=C)Cc1ccc(F)cc1)Cc1c[nH]c2ccccc12	57*	45	7	/	1	38
COc1ccc(N=Nc2ccc(O)c3ncccc23)cc1	-48	-9	?	0	-1	-13
O=C(CN1CCC(C(=O)c2ccc(Cl)cc2)CC1)Nc1ccc2c(c1)OCCO2	62*	29	-1	0	0	/
CCOC(=O)C1=C(CNCc2ccccc2Cl)NC(=O)NC1c1ccc2c(c1)OCO2 (stereo not drawn)	80*	/	-9	3	0	/
SMILES	TWEAK Fn14 block	TROY NFkB inh	LMP1 NFkB inh	HSP90 refold inh	aDG glyco act	LGR2 inh
Cc1ccc(S(=O)(=O)N(C(=O)c2ccncc2)c2ccc3oc4c(c3c2)CCCC4)cc1[N+](=O)[O-]	30	54*	9	-1	0	-2
O=C(Nc1ccc(F)cc1)N1CCCCN2[C@H](CO)[C@@H](c3ccc(C4=CCCCC4)cc3)[C@H]2C1	/	/	/	/	/	1
Cc1cccc(-c2ccc([C@H]3[C@H](CO)N4C(=O)CN(C(=O)CN5CCOCC5)C[C@@H]34)cc2)c1	/	/	/	/	/	-24
C[C@H](CO)N1C[C@H](C)[C@@H](CN(C)S(=O)(=O)c2ccc(C(F)(F)F)cc2)OCc2ccccc2-c2ccccc2C1=O	/	/	/	/	/	6
COC(=O)C[C@@H]1CC[C@H]2[C@@H](COc3ccc(NC(=O)c4ccc(OC)cc4)cc3C(=O)N2C)O1	/	/	/	/	/	21
COc1ccc2nc(S(=O)Cc3ncc(C)c(OC)c3C)[nH]c2c1 (stereo not drawn)	6	2	84*	3	0	1
O=C(C[C@@H]1CC[C@H]2[C@@H](COC[C@@H](O)CN2C(=O)c2ccncc2)O1)NCc1cccc(F)c1	/	/	/	/	/	-4
CCS(=O)(=O)NCC[C@H]1CC[C@H](NC(=O)Nc2cc(Cl)cc(Cl)c2)[C@H](CO)O1	/	/	/	/	/	5
COc1ccc(-c2nc3nc(C)c(Cc4ccccc4)c(=O)n3[nH]2)cc1	2	-52	-6	2	0	/
Cc1ccc2cc(CN(C(=O)c3ccco3)c3ccccc3)c(=O)[nH]c2c1	-38	12	5	0	0	/
C=C(C)C(O)CC/C(C)=C/Cc1c(O)ccc(C(=O)/C=C/c2ccc(O)cc2)c1O (stereo not drawn)	34	65*	-12	/	0	17
C/C=C/c1ccc([C@@H]2[C@H](CO)N3C(=O)CN(C(=O)Nc4ccccc4F)C[C@@H]23)cc1	/	/	/	/	/	6
Cc1ccc(S(=O)(=O)c2nc(Nc3nccs3)sc2Cl)cc1	-30	52*	30	2	0	/
COc1ccc(/C=C/c2ccc3cccc(O)c3n2)c(OC)c1OC	81*	-44	-4	0	0	-92
COc1cccc(-c2ccc3n(c2=O)C[C@H]2[C@H](CO)[C@@H](C(=O)N(C)C)N(C(=O)C4CC4)[C@@H]32)c1	/	/	/	/	/	13
CO[C@@H]1CN(C)C(=O)c2cc(NC(=O)C3CCC3)ccc2OC[C@H](C)N(Cc2ccncc2)C[C@H]1C	/	/	/	/	/	4
CN1C[C@@H]2[C@H](c3ccccc31)[C@H](CO)N2Cc1ccccc1	/	/	/	/	/	4
CC(C)CC#Cc1ccc2c(c1)O[C@H](CN(C)C(=O)c1cccc(F)c1)[C@@H](C)CN([C@@H](C)CO)S2(=O)=O	/	/	/	/	/	7
CCN(CC)S(=O)(=O)c1ccc(/C=C/C(=O)Nc2ccc(F)cc2F)cc1	76*	3	-6	-4	0	-7
C(=NN1CCCCCC1)c1ccc2ccccc2n1	104*	87*	84*	/	0	98*
O=c1cc(-c2ccccc2)nc2c(-c3ccccc3)c(C(F)(F)F)[nH]n12	22	56*	/	-4	0	0
CN1c2ccc(-c3ccccc3F)cc2[C@@H]2[C@@H](CCN2C(=O)NC2CCCC2)[C@@H]1CO	/	/	/	/	/	2

Screens as filed in PubChem.
